Assay outcomes (PubChem BioAssay)
Only some compounds are listed: those with a hit (about 0.4% of all), similar ones and a draw of the others.
Ba CapD inh: CapD enzyme inhibition | AID 492967 | z-score (no concentration beside the values) | hit rate 0.23% among 140,000 | purified CapD enzyme, fluorescence intensity read-out; active compounds read low; in the data active = z-score mostly below about -2.9, no sharp cut-off; inactive = mostly above about -1.9
AID504770: E. coli YBA685 growth inhibition, screen for V. cholerae RctB inhibitors; E. coli YBA685 rctB-dependent plasmid, OD600 growth, 3 h; active compounds read low; z-score (concentration not given with the values); hit rate 0.27% among 130,000; AID 504770; in the data active = z-score below about -2, passing the limit was not always enough
* = called active by the depositor; · = no result shown.

SMILES	Ba CapD inh	AID504770
Cc1nc2sc3c(c2c(=O)n1N)CCCC3	·	0.35
O=C(c1ccc(N2CCCc3ccccc32)s1)N1CCCC1	24	-2.2*
O=C(Nc1ccc(F)cc1F)c1ccc2c(Cl)c3c(nc2c1)CCC3	-0.12	0.15
Cc1cc(C)n(CC(C)O)c(=O)c1C#N (configuration not stated)	·	-0.25
O=C(CCCn1c(=S)[nH]c2ccc(Br)cc2c1=O)N1CCN(c2ccc(F)cc2)CC1	-0.76	·
CCc1cc(=O)oc2c(OC(C)=O)c(OC(C)=O)ccc12	5.6	-0.05
Cn1cc(CCC(=O)NCCCN2CCC(N3CCCCC3)CC2)c2ccccc21	0.64	-0.3
Cn1c(=O)sn(-c2ccccc2)c1=O	1.1	-5.2*
COCCNC(=O)c1ccc(S(=O)(=O)N2CCC(C)CC2)cc1	·	-0.25
COc1ccc(OC)c(C2SCCN2C(=O)c2cc3ccccc3oc2=O)c1 (configuration not stated)	-0.45	0.05
CCC(=O)Nc1nc2c(c3c1c(=O)oc1ccccc13)CC(C(C)(C)C)CC2 (configuration not stated)	-0.34	·
CC(=O)Nc1ccc(-n2c(C)ccc2C)c(C(=O)O)c1	-4.8*	0.6
CC1=CC(=O)c2ccccc2C1=O	0.15	0.65
CCN(CC)c1ccc(/C=C/c2cc(=O)cc(C)o2)cc1	·	-0.65
CC(C)Cn1c(O)c(N=NC(=S)NC(C)C)c2ccccc21	·	0.55
O=C(O)CN1C(=O)/C(=C\c2cc([N+](=O)[O-])ccc2O)SC1=S	-5.2*	·
O=C(N/N=C\c1ccccc1C(F)(F)F)c1ccccn1	-0.05	-0.65
CCC(=O)N1c2ccccc2NC2=C(C(=O)CC(c3cccs3)C2)C1c1ccc(C(=O)OC)cc1 (configuration not stated)	8.4	·
O=[n+]1c(CO)c(CO)n([O-])c2ccccc21	0.17	-8.7*
COC(=O)/C(C#N)=C1\NC(C)=NC(SC)=C1C#N	-0.86	0.35
FC(F)(F)c1ccccc1-c1ncc(-c2ccccc2)o1	89	-0.95
O=C(COC(=O)c1ccc(Br)cc1)NCc1ccccc1	0.26	-0.1
COc1cc2c(C(=O)N3CCN(c4ccccc4C)CC3)c(C)oc2cc1Br	0.82	1.4
Cc1ccc(C(=O)N2CCN(c3ncnc4c3cnn4-c3ccccc3)CC2)cc1	·	-4.2*
COc1ccc(C(=O)CSc2nnc(-c3ccco3)c(-c3ccco3)n2)cc1	0.2	0.75
SMILES	Ba CapD inh	AID504770
O=C1c2ccccc2NC2(C(=O)N(Cc3ccccc3F)c3ccccc32)N1c1ccccc1 (configuration not stated)	-0.055	·
Cc1ccc(-c2cc(C(N)=O)on2)cc1	-5.7*	-1.3
Cc1cc(C)c(C)c(S(=O)O)c1C	·	-0.3
CC(=O)Nc1ccc(NC(=O)c2ccccc2C(=O)O)cc1	-0.15	·
CN(C)c1ccc(N/C=C/C(=O)c2ccco2)cc1	-2.4	0.05
O=S1(=O)CCC(NC(=S)SCCOc2ccccc2OCCO)C1 (configuration not stated)	·	-3*
CONC(=O)Nc1ccc(C)cc1	·	0
COc1ccc(CCN(C)C(=O)CSc2nnc3n2CCCCC3)cc1OC	·	0.6
CCN(CC)C(=O)COc1ccc2c(CC(=O)O)coc2c1	·	-2.6*
O=C(Oc1ccccc1N1CCCCC1)c1ccco1	0.44	-0.7
Cc1ccc(NN)cc1	0.57	-1.6
Brc1cc2c(cc1CSc1nnc3ccccn13)OCO2	·	-0.1
Cc1nc2ccc(N=Cc3ccc(Br)cc3)cc2s1	-0.34	-2.4*
Cc1cc2[nH]c(=O)c(=O)[nH]c2cc1S(=O)(=O)N1CCCCC1	28	-2.5*
CN(C)/C=C/C=C1\CC/C(=C\C=C\N(C)C)C1=O	-7.3*	0.95
O=C1CN(/N=C/c2ccc([N+](=O)[O-])o2)C(=O)N1	-0.95	-2.3*
CC1(C)C(=O)N(c2cccc(Cl)c2)C(=O)C1(C)C	0.47	-1.1
CCc1ccc(C(=O)c2cc3ccc(O)cc3oc2=O)cc1	-3.6	-1
CCOC(=O)c1sc(COc2ccc(C3SCCS3)cc2)nc1C	9.9	-1
O=C(NN1S(=O)(=O)c2ccccc2S1(=O)=O)c1nc[nH]c1C(=O)Nc1ccccc1	-0.78	·
CC(C)c1ccc(-c2nnn(Cc3cc(=O)n4ccsc4n3)n2)cc1	·	-2.2*
N#CSCC(=O)c1ccccc1	-0.7	-3.6*
O=C(c1ccccc1O)N1N=C(C(F)(F)F)CC1(O)C(F)(F)F (configuration not stated)	-2.3	-0.25
O=C1OC(CN2CCOCC2)CN1N=Cc1ccc([N+](=O)[O-])o1 (configuration not stated)	0.015	·
CC1=C(C(=O)OCCC(C)C)C(c2ccc(OCc3ccccc3)cc2)NC(=O)N1C (configuration not stated)	-0.17	·
CC1CS/C(=C(/C(=O)O)C(=O)/C=C/c2cccc(O)c2)S1 (configuration not stated)	-5.4*	0
C=C(C)c1ccccc(=O)c1O	-3.1	-5*
O=C1c2ccccc2-c2onc3ccc(Oc4ccccc4)c1c23	-0.92	·
CCN1C(=O)/C(=C\c2ccc(OC)cc2)C(C(=O)OC)=C1C	-4.9*	-0.4
Cc1cc(C)c2c(-c3ccccc3)[nH]nc2n1	3.7	-0.85
